These results are taken from the supplement of paper PMC3334620.

Whole data set: some 33,000 sequences, median “E-score (-0.5 to 0.5)” near -0.016, cut for the highest 2% near 0.32. Shown is part of a subset that was picked to be rich in the highest values.

This assay addresses T1, Stp1 (UniProt B3LFK1).
T1 sequence: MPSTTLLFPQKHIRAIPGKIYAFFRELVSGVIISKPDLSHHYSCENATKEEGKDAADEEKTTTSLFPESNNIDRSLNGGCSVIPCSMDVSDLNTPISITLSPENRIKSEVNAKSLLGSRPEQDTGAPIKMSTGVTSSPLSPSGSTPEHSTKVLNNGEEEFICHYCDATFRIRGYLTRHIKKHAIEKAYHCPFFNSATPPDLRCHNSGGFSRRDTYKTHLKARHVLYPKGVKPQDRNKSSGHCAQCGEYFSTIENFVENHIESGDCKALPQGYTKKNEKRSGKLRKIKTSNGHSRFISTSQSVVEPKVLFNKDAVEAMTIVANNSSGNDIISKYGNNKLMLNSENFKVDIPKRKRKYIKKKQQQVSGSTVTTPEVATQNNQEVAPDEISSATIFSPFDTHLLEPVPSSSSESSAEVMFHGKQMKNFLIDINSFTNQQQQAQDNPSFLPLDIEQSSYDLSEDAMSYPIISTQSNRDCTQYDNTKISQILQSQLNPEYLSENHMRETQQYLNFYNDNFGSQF
In words: PBM E-score (8-mer binding enrichment) (E-score (-0.5 to 0.5)); higher = stronger / more preferred TF binding. To be noted: protein concentration: 200 nM; construct: GST-full length. The method in brief:
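Masliner-normalised scans of fluorescent anti-GST signal were the basis for scoring. That signal came from GST-tagged yeast transcription factors applied at about 100-200 nM to double-stranded universal all-10-mer Agilent arrays on fresh or once-stripped slides. Each ungapped eight-base word, pooled with its reverse complement, received an E-score from the Universal PBM Analysis Suite.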
In the case of GATGCGGA, the “PBM E-score” value was 0.104.

On to CCGTTTAC, for which the “PBM E-score” value was 0.235.

Consider TAGATCAA, for which the “PBM E-score” value was determined as -0.00316.

With AGGGCCGC, the “PBM E-score” value was 0.168.

For the sequence GCTCGAAC, the “PBM E-score” value came out at -0.0559.

AAGGCCGG: the “PBM E-score” value is 0.128.

Turning to AACGGGCG, the “PBM E-score” value came to 0.154.

In the case of ACGGCCGC, the “PBM E-score” value stood at 0.406.

With ACACGGCC, the “PBM E-score” value turned out to be 0.344.

Take ACGCGCGA: the “PBM E-score” value amounted to 0.105.

For the sequence ACGGGGAT, the “PBM E-score” value worked out at -0.0326.

Take ATGCCTCC: the “PBM E-score” value worked out at -0.0159.

As to CATTGCCC, the “PBM E-score” value turned out to be 0.0291.

On to CTCACCCC, for which the “PBM E-score” value stood at 0.0927.

Turning to CTCGCCGC, the “PBM E-score” value was 0.353.

Take GGGCAGCA: the “PBM E-score” value amounted to -0.122.

Take CAGGGGCA: the “PBM E-score” value is -0.0911.

In the case of CCCACGGC, the “PBM E-score” value was 0.417.

Take CACATCGC: the “PBM E-score” value was determined as -0.115.

For the sequence CCCCCGTA, the “PBM E-score” value was -0.238.

As for ATGCGGAA, the “PBM E-score” value is 0.164.

For the sequence AGGCTCAG, the “PBM E-score” value is -0.0826.

In the case of AACGAGAC, the “PBM E-score” value is -0.0773.

Consider GCGCGCGA, for which the “PBM E-score” value worked out at 0.285.

Take TCTCGGCA: the “PBM E-score” value is 0.045.

Turning to AGGCATGC, the “PBM E-score” value is 0.144.

For CGGCGCTC, the “PBM E-score” value came out at 0.427.

With GGCACCAA, the “PBM E-score” value turned out to be 0.393.

Take CACCGCTC: the “PBM E-score” value came out at -0.0467.

Regarding GGCCTCAC, the “PBM E-score” value was -0.00507.

As for ACCGGCGA, the “PBM E-score” value is 0.134.

As to GGCTTGGA, the “PBM E-score” value is -0.128.

With GAGGCGTA, the “PBM E-score” value is 0.278.

With AGGCTCTA, the “PBM E-score” value is 0.15.

GAGACGAC: the “PBM E-score” value was -0.104.

With CCCCGTAG, the “PBM E-score” value worked out at -0.0863.

For the sequence ATGGCATA, the “PBM E-score” value is 0.226.

With CTTGTGGA, the “PBM E-score” value was 0.016.

Take CGCTGGAG: the “PBM E-score” value turned out to be -0.107.

Take ACCAACGG: the “PBM E-score” value was 0.173.

Turning to AACGCCCC, the “PBM E-score” value is 0.213.

As to CAGTCTGG, the “PBM E-score” value came out at -0.218.

Consider AGATAGTA, for which the “PBM E-score” value was 0.0718.

ACCAGAGC: the “PBM E-score” value is -0.0074.

ACGGCAAA: the “PBM E-score” value was determined as 0.45.

Consider CGCCTCTC, for which the “PBM E-score” value was 0.0325.

TGCGGCCA: the “PBM E-score” value amounted to 0.233.

Turning to AGCGGGGC, the “PBM E-score” value was 0.0451.

As for AAAGTCGA, the “PBM E-score” value was -0.15.

Take CTCTACCA: the “PBM E-score” value was -0.0433.

Take GGGCGACA: the “PBM E-score” value was 0.0209.

For the sequence CTATCGCC, the “PBM E-score” value is 0.0882.

As to ATTTCAAA, the “PBM E-score” value is 0.134.

On to ACCGAGGC, for which the “PBM E-score” value is -0.121.

CTCGCGCC: the “PBM E-score” value was 0.295.

As to CACGGGGG, the “PBM E-score” value stood at -0.208.

On to ACTAAGGA, for which the “PBM E-score” value was -0.105.

In the case of CATGCCCA, the “PBM E-score” value is -0.249.

Turning to CATGCCGG, the “PBM E-score” value was found to be 0.186.

ACCGGCTA: the “PBM E-score” value is -0.0689.

On to TCCGCTCA, for which the “PBM E-score” value was found to be -0.102.

Take AGGGCACC: the “PBM E-score” value was 0.0197.

On to AGGCACGG, for which the “PBM E-score” value worked out at 0.397.

Turning to AACAGCGT, the “PBM E-score” value was 0.0405.

Consider AGCACCGA, for which the “PBM E-score” value is 0.0493.

In the case of CAGACGCC, the “PBM E-score” value stood at 0.114.

In the case of CCGCGCGA, the “PBM E-score” value is 0.314.

Regarding GCAGGCGC, the “PBM E-score” value was 0.148.

AATGCCGA: the “PBM E-score” value is 0.303.

Consider AGAGGCAC, for which the “PBM E-score” value turned out to be 0.366.

CTGGGGGA: the “PBM E-score” value is -0.35.

For the sequence AGCGAGGC, the “PBM E-score” value is 0.197.

For AGACGGCC, the “PBM E-score” value came out at 0.121.

Regarding CGCGCCAA, the “PBM E-score” value amounted to 0.132.

Consider CACAGTAA, for which the “PBM E-score” value worked out at 0.209.

Take TCCGTGAA: the “PBM E-score” value turned out to be 0.0172.

AAACGGGT: the “PBM E-score” value was 0.188.

For CTGCTTCA, the “PBM E-score” value stood at -0.155.

As for AGCGCCTC, the “PBM E-score” value is 0.389.

For the sequence CTGTCGCA, the “PBM E-score” value worked out at 0.00593.

Consider GCGTGAGC, for which the “PBM E-score” value was 0.193.

For GTCTGTCA, the “PBM E-score” value was -0.00712.

As to AAAAAGCC, the “PBM E-score” value amounted to 0.34.

For the sequence GCCCTATA, the “PBM E-score” value is 0.206.

Turning to AGCCGCGA, the “PBM E-score” value amounted to 0.159.

As to TGACGGCA, the “PBM E-score” value was 0.175.

For ATGTGCGG, the “PBM E-score” value is 0.213.

For the sequence ATTGTGCC, the “PBM E-score” value stood at 0.322.

As to ACTCGATC, the “PBM E-score” value was -0.0856.

As to CGGCAATA, the “PBM E-score” value worked out at 0.352.

Take AGCCGTGC: the “PBM E-score” value amounted to 0.465.

Take AGTGCCTG: the “PBM E-score” value came to -0.0958.

With CCCGTTCC, the “PBM E-score” value was -0.00751.

For the sequence CTGAGGCA, the “PBM E-score” value is 0.192.

As to ACACGGGT, the “PBM E-score” value was 0.202.

On to AATGGCAG, for which the “PBM E-score” value is 0.0303.

As to CAGTGGGG, the “PBM E-score” value is -0.239.

CGACGGAG: the “PBM E-score” value amounted to -0.147.

In the case of GGGGCGTA, the “PBM E-score” value was -0.174.

As for CCGTACGC, the “PBM E-score” value stood at 0.327.

As for ACGCCGCG, the “PBM E-score” value worked out at 0.473.

Regarding AGCACTTG, the “PBM E-score” value stood at -0.266.

Turning to AAACCTCA, the “PBM E-score” value is -0.0665.

On to CTGCGCTC, for which the “PBM E-score” value worked out at -0.214.

Regarding ACGGGGCC, the “PBM E-score” value was -0.0286.

For the sequence ATCTTTGC, the “PBM E-score” value worked out at 0.262.

In the case of CAGTGCCC, the “PBM E-score” value was 0.108.

Take CATTGCGG: the “PBM E-score” value was determined as 0.158.

Regarding ACGGCTAG, the “PBM E-score” value was 0.235.

TGCCGCCA: the “PBM E-score” value is 0.229.

For the sequence GCCGTACA, the “PBM E-score” value turned out to be 0.459.

With ACCGGCGT, the “PBM E-score” value was determined as 0.0951.

On to ACACGGGC, for which the “PBM E-score” value was 0.0838.

Regarding GGCGCGCC, the “PBM E-score” value came to 0.423.

Regarding CCAGGTGC, the “PBM E-score” value was -0.187.

In the case of AACGCGGA, the “PBM E-score” value is 0.0987.

GGCCGTAC: the “PBM E-score” value was 0.424.

For AACTGCCC, the “PBM E-score” value is -0.192.

Take CGGCACGA: the “PBM E-score” value is 0.459.

Take CAAGCCCG: the “PBM E-score” value was found to be -0.0901.

On to TACAGAAA, for which the “PBM E-score” value was 0.212.
